Bioassay records: PubChem BioAssay, SRMLSC
Compounds with a hit are over-represented: about 6.5% of the library has one in this group of screens.
Fluor 339 460 = intrinsic fluorescence of library compounds, ex339/em460 – biochemical, MLSMR library, data from DPM-DC assay, artefact control, profiling panel; compound autofluorescence, ex339/em460 nm, NADH buffer; stronger effect = higher value; 1 = no-compound wells, NADH background; fluorescence fold increase at 10 µM; 65,000 compounds, 5.5% hits;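 active means at 10 µM, mean starting fluorescence two-fold or more over control wells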;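 further: signal is the first read of a kinetic run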
PMK inhibit = inhibitors of Streptococcus pneumoniae phosphomevalonate kinase; inhibition, % at 10 µM; purified PMK, PK/LDH-coupled NADH absorbance 340 nm; 65,000 compounds, 0.49% hits;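 active means top-ranked compounds by inhibition in the single 10 µM screen, taking a fixed number of the strongest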;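 further: 0% = full reaction with DMSO carrier and 100% = background rate without enzyme reaction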
Spn DPM-DC inh = inhibitors of Streptococcus pneumoniae diphosphomevalonate decarboxylase. 65,000 compounds, 0.49% hits. AID 556. purified DPM-DC, PK/LDH coupled NADH fluorescence. calls only at 10 µM;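 active means the 320 compounds with the highest percent inhibition in the single-dose primary screen, excluding strongly autofluorescent ones, cut at about 32% in these data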;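 further: kinetic rate of NADH fluorescence loss reporting ADP formed by the decarboxylase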
NADH enzymes = inhibition of NAD/NADH coupling enzymes, library profiling. coupled PK/LDH NADH assays, four targets. IC50, µM (top dose mostly 10 µM), without a hit: at the top dose inhibition. 65,000 compounds, 0.02% hits. AID 774;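 active means single-dose screening hits from any of four coupled enzyme assays that gave an IC50 when retested across doses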;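 further: the DPM-DC format reads NADH fluorescence rather than 340 nm absorbance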
A340 absorber = compounds absorbing at 340 nm; compound absorbance at 340 nm, fold over control; 65,000 tested, under 10 active; fold change at 10 µM;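 active means at 10 µM dose, initial 340 nm absorbance at least 2 fold that of control wells; inactive means change under 2 fold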;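 further: initial absorbance extrapolated from kinetic A340 decline of NADH oxidation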
Spn MK inh = inhibitors of Streptococcus pneumoniae mevalonate kinase; purified MK, PK/LDH-coupled NADH absorbance 340 nm; inhibition, % at 10 µM; 65,000 compounds, 0.48% hits;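 active means ranked among the strongest by inhibition in the single 10 µM screen, a fixed top-ranked set picked for dose follow-up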
* hit, by the source's call; i = inactive; . = no result shown; + = active, no number.

SMILES	Fluor 339 460	PMK inhibit	Spn DPM-DC inh	NADH enzymes	A340 absorber	Spn MK inh
CCc1c(C)c2ccc(OCC(=O)OC)cc2oc1=O	2.94*	6.0	.	2.0%	1.03	8.0
CS(=O)(=O)N(CC(=O)N1CCN(c2ccccc2)CC1)C1CCCCC1	1.12	36.0*	i	18.0%	1.07	15.0
O=C(COc1ccccc1)NCc1nnc(SCC(=O)Nc2nccs2)n1-c1ccccc1	1.04	7.0	i	2.0%	1.05	0.0
Cc1ccc(CNC(=O)CCNC(=O)Cn2ccc3ccccc3c2=O)o1	1.48	5.0	i	5.0%	1.06	6.0
COc1cc(CN2CCN(c3cccc(C)c3C)CC2)cc(Br)c1O	1.1	5.0	i	11.0%	1.08	29.0
COc1ccc(Oc2coc3cc(OC(=O)N4CCOCC4)ccc3c2=O)cc1	1.1	5.0	i	3.0%	1.06	5.0
Cc1cc(C)c2cc(C#N)c(N3CCCC3)nc2c1	2.21*	5.0	i	8.0%	1.01	10.0
CCCCNC(=O)c1c(N)n(/N=C/c2cccnc2)c2nc3ccccc3nc12	1.25	2.0	i	6.0%	1.05	11.0
C=CCOc1c(Cl)cc(C2NC(=O)NC(C)=C2C(=O)OC)cc1Cl (stereo unspecified)	1.08	5.0	i	4.0%	1.05	6.0
O=C1CCCCCN1C(=O)c1cccc(C(=O)N2CCCCCC2=O)c1	1.12	11.0	i	7.0%	0.97	10.0
Cn1c(=O)c2c(-c3ccccc3)n(-c3ccccc3O)cc2n(C)c1=O	2.22*	16.0	i	13.0%	1.04	1.0
COc1ccc(C2C(C#N)=C(N)Oc3n[nH]c(C)c32)cc1Cn1nnc2ccccc21 (stereo unspecified)	1.12	24.0	i	13.0%	1.05	14.0
Cc1ccc(CNS(=O)(=O)c2ccc(C(C)(C)C)cc2)n1C	1.14	10.0	i	5.0%	1.01	6.0
O=c1cc(C(F)(F)F)c2sc(N3CCCCC3)nc2[nH]1	2.12*	17.0	.	9.0%	1.08	0.0
COc1ccc(C(=O)O)cc1Nc1cc(C)nc2ncnn12	1.09	0.0	i	0.0%	1.04	0.0
COc1cccc(NC(=O)CSc2nc3c(c(=O)n2C)SC(C)C3)c1 (stereo unspecified)	1.03	0.0	i	5.0%	1.11	14.0
COc1ccc2[nH]c(C)c(CN3CCCC(C)C3)c(=O)c2c1 (stereo unspecified)	2.09*	2.0	i	5.0%	0.98	4.0
CC(=O)C(C)Oc1ccc2c3c(c(=O)oc2c1C)CCCC3 (stereo unspecified)	3.83*	5.0	.	10.0%	1.01	15.0
CCn1c(=O)c2cc(C(=O)N3CCCC3)sc2c2ccccc21	2.13*	1.0	.	2.0%	1.17	3.0
COCCCn1c(SCC(=O)Nc2cccc(C(=O)OC)c2)nnc1-c1ccncc1	1.11	10.0	i	3.0%	0.95	0.0
COc1ccc(C2C3=C(CC(C)(C)CC3=O)Nc3c2c(=O)[nH]c(=O)n3Cc2ccccc2)cc1 (stereo unspecified)	1.45	12.0	i	6.0%	1.05	6.0
CCOC(=O)N1CCN(C(=O)CCc2c(C)nc3nc(C)nn3c2C)CC1	1.08	10.0	i	5.0%	0.98	5.0
CC(=O)Nc1ccc(S(=O)(=O)N(C)S(=O)(=O)c2ccc(F)cc2)cc1	0.72	12.0	i	14.0%	1.01	4.0
Nc1ccc(-c2nc3c(Cl)cc(N)cc3[nH]2)cc1	4.86*	18.0	.	15.0%	1.27	11.0
CN1CCN(C(=O)c2cnn3c(C(F)(F)F)cc(-c4ccc5c(c4)OCO5)nc23)CC1	1.06	14.0	i	8.0%	1.09	6.0
SMILES	Fluor 339 460	PMK inhibit	Spn DPM-DC inh	NADH enzymes	A340 absorber	Spn MK inh
COc1ccc(N2CCN(C(c3ccco3)c3sc4nc(C)nn4c3O)CC2)cc1 (stereo unspecified)	1.03	27.0*	i	12.0%	1.03	8.0
COc1cccc(N2CC(O)=C(c3nc4ccccc4c(=O)[nH]3)C2=N)c1	2.09*	21.0	.	12.0%	1.1	3.0
CC1(c2ccc(Cl)cc2Cl)OCC(Cn2ccnc2)O1 (stereo unspecified)	1.08	6.0	i	3.0%	1.07	2.0
O=C(NC1CCCCC1)N(Cc1cc2cc3c(cc2[nH]c1=O)OCCO3)CC1CCCO1 (stereo unspecified)	4.47*	11.0	.	10.0%	1.08	9.0
CC1CC(C)CN(CC(C)(C)NS(=O)(=O)c2ccccc2)C1 (stereo unspecified)	1.05	5.0	i	10.0%	1.04	25.0
COC(=O)c1sc2nc(N3CCCCC3)c3c(c2c1N)CC(C)(C)N(C)C3	2.33*	2.0	.	1.0%	1.09	0.0
O=C(Oc1ccc(-n2cnnn2)cc1)c1ccco1	1.09	12.0	i	8.0%	0.98	11.0
O=C(CCC1CCCCC1)N1CCN(Cc2ccc3c(c2)OCO3)CC1	1.11	10.0	i	6.0%	1.04	7.0
N#Cc1cc2c(nc1SCc1nc3ccccc3[nH]1)CCC2	2.07*	13.0	i	16.0%	1.02	10.0
Cc1ccc(C(=O)C2=C(O)C(=O)N(CCCn3ccnc3)C2c2ccc(OC(C)C)cc2)o1 (stereo unspecified)	1.04	7.0	i	8.0%	1.09	17.0
COc1ccccc1C(c1nnnn1C(C)(C)C)N1CCN(C(=O)c2ccco2)CC1 (stereo unspecified)	1.11	13.0	i	8.0%	1.02	10.0
Cc1ccc(S(=O)(=O)c2cc3c(=O)n4ccccc4nc3n(Cc3ccco3)c2=N)cc1	3.63*	5.0	.	10.0%	1.17	15.0
CCCc1nc(N2CCOCC2)c(C#N)c2c1CCCC2	1.8	8.0	i	5.0%	0.99	7.0
Cc1c(OCC(=O)OC(C)(C)C)ccc2c3c(c(=O)oc12)CCC3	1.89	0.0	i	1.0%	1.07	4.0
O=C(CN1C(=O)c2cccc3cccc1c23)Nc1cccnc1	2.09*	6.0	i	13.0%	1.04	12.0
CCc1cc2c(=O)c(Oc3ccccc3)c(C)oc2cc1O	2.21*	0.0	.	2.0%	1.09	4.0
COc1c2ccoc2nc2c(OC)c(OCC(O)C(C)(C)O)ccc12 (stereo unspecified)	2.45*	0.0	.	1.0%	1.04	5.0
Cc1nc2c(C(=O)O)cnn2c(C)c1Cc1ccccc1F	1.58	19.0	i	13.0%	1	1.0
N#Cc1c(NCCO)nc(NCc2ccccc2)c2c1CCN(Cc1ccccc1)C2	2.17*	18.0	+	19.0%	1.03	3.0
CCCS(=O)(=O)N1CCCC(C(=O)N2CCOCC2)C1 (stereo unspecified)	1.08	13.0	i	5.0%	0.95	1.0
COc1ccc(-c2cc(=O)oc3cc(OCc4nn[nH]n4)ccc23)cc1	1.92	0.0	i	1.0%	1.17	1.0
Cc1cc(C)n2nc3nc(N4CCCCC4)nc(-c4ccco4)c3c2n1	2.14*	20.0	+	10.0%	1.04	0.0
CCOc1cc(C(=O)CSc2nnc(CNc3ccc(Cl)cc3)o2)ccc1NC(=O)CC	1.15	7.0	i	3.0%	1.02	3.0
COC(=O)[C@H](C)NC(=O)Nc1cc(OC)ccc1OC	1.44	10.0	i	4.0%	0.99	10.0
